From PubChem BioAssay (NCATS)
Several values for one entry are separate records, joined by “and”; a condition that tells them apart may be missing. Equal entries are not always repeated. Results filed as inconclusive are left out. Activity calls are given as the source filed them. Calls follow the shape of the dose curve; as a rule, active = well fitted activation curve with a large enough effect; inconclusive = small, poorly fitted or top-dose-only effect; inactive = no such curve, though single readings can be large or run the other way.
Potency is read from the fitted curve at half-maximal effect.

Each compound was assayed against Cellular tumor antigen p53 (Homo sapiens) (UniProt P04637) (assay: Primary qHTS for small molecule compounds that upregulate eGFP-tagged delta133p53alpha (in N-terminal) cells. (AID 2060322; also: nearly all actives have a fitted effect of over 75% in size;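 as to activation: series mostly up to about 56 µM; 0% = DMSO vehicle and 100% = reference activator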)). Settings: NCI-H358 eGFP-delta133p53alpha fluorescence, 24 h; activation: hits give high values.
Chain of Cellular tumor antigen p53 (Homo sapiens) (P04637 whole entry, looked up): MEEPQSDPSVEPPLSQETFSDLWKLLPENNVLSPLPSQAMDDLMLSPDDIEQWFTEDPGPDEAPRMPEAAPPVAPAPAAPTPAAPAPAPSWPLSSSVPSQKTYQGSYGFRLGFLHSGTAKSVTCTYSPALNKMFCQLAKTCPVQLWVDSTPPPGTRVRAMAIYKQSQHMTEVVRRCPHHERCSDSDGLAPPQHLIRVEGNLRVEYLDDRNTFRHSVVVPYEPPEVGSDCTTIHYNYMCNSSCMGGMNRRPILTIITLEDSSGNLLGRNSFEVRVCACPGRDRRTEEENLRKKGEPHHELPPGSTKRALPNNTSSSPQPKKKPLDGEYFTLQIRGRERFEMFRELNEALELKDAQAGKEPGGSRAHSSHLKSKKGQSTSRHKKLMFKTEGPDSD
How it was run: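 NCI-H358 cells pre-induced 24 h with 10 ng/ml doxycycline to express N-terminal eGFP-delta133p53alpha, then dosed 24 h at 37C without doxycycline; fixed, Hoechst-stained, GFP intensity by laser scanning cytometry, normalized to DMSO (0%) and 57.5 uM 5-azacytidine (100%).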
With `O=C(CCCl)NCc1ccccc1` the activation was -0.565% (inactive).
For `CCCCCCOc1ccccc1C(N)=O`, the activation was 8.47% (inactive).
In the case of `C[N+]12CCC(CC1)C(OC(=O)C(O)(c1ccccc1)c1ccccc1)C2` (stereo not given), the activation is reported as -8.47% (inactive).
`Cc1c(NC(C)C)c(=O)n(-c2ccccc2)n1C` was tested, and the activation was 11.7% (inactive).
For `CSc1ccc(/C=C2/C(C)=C(CC(=O)O)c3cc(F)ccc32)cc1`, the activation was -8.47% (inactive).
With `CCN1CC(CCN2CCOCC2)C(c2ccccc2)(c2ccccc2)C1=O` (stereo not given) the activation was 5.08% (inactive).
`Nc1ccc(S(=O)(=O)c2ccc(N)cc2)cc1` was tested, and the activation was 7.53% (inactive).
`CN=C(NC#N)NCCSCc1csc(N=C(N)N)n1` was tested, and the activation was 9.6% (inactive).
With `Cc1cnc(NS(=O)(=O)c2ccc(N)cc2)nc1` the activation was 2.82% (inactive).
`Cc1[nH]c(C=C2C(=O)Nc3ccc(S(=O)(=O)N(C)c4cccc(Cl)c4)cc32)c(C)c1C(=O)N1CCN(C)CC1` was tested, and the Potency was 6.11 µM (active).
In the case of `CCN(CC)CC(=O)OCC(=O)[C@@]1(O)CC[C@H]2[C@@H]3CCC4=CC(=O)CC[C@]4(C)[C@H]3[C@@H](O)C[C@@]21C`, the activation is reported as -4.18% (inactive).
For `CC(=O)NCC(=O)N1[C@H]2CC[C@H]1c1cc(Nc3ncc(C(F)(F)F)c(NC4CCC4)n3)ccc12`, the activation was 32.7% (inactive).
`O=C(O)c1ccnc2cc(C(OCCCN3CCCCC3)c3ccccc3Cl)[nH]c12` (stereo not given) was tested, and the activation was 1.12% (inactive).
With `CCCCC(CC)COC(=O)c1ccc(N(C)C)cc1` (stereo not given) the activation was 0.837% (inactive).
For `O=C1c2c(O)cccc2[C@@H]([C@@H]2O[C@H](CO)[C@@H](O)[C@H](O)[C@H]2O)c2cc(CO)cc(O)c21`, the activation was -15.3% (inactive).
For `Nc1ccc(O)c(C(=O)O)c1`, the activation was -19.2% (inactive).
With `CC(C)CCOC(=O)c1ccc(N(C)C)cc1` the activation was 6.69% (inactive).
In the case of `O=C(O)CCNC(=O)c1ccccc1`, the activation is reported as -12.6% (inactive).
In the case of `CC(C)C(C)(C)C(C)(C)C(C)(C)S`, the activation is reported as 5.08% (inactive).
`CC(C)=CCC[C@@](C)(O)[C@H]1CC=C(C)CC1` was tested, and the activation was 18.6% (inactive).
In the case of `Cc1ccc(C(=O)NCCCCCC(=O)Nc2ccccc2N)cc1`, the activation is reported as 11.2% (inactive).
In the case of `O=C1C(Cl)=C(N2CCOCC2)C(=O)N1c1ccc(Cl)c(Cl)c1`, the activation is reported as -1% (inactive).
For `Cc1c(F)cc2c(=O)c(C(=O)O)cn3c2c1CCC3C` (stereo not given), the activation was 16.7% (inactive).
In the case of `CO[C@@]1(NC(=O)CSC[C@@H](N)C(=O)O)C(=O)N2C(C(=O)O)=C(CSc3nnnn3C)CS[C@@H]21`, the activation is reported as 13.4% (inactive).
`CNC(=O)CN(CCN(CCN(CC(=O)[O-])CC(=O)NC)CC(=O)[O-])CC(=O)[O-].O.[Gd+3]` was tested, and the activation was 0.837% (inactive).
In the case of `O=C(O)Cc1cccc2ccccc12`, the activation is reported as 1.67% (inactive) and -33.3% (inactive).
For `CC(C)(O)[C@H]1CC[C@@](C)([C@H]2[C@@H](O)C[C@@]3(C)[C@@H]4C[C@H](O[C@@H]5O[C@H](CO)[C@@H](O)[C@H](O)[C@@H]5O)[C@H]5C(C)(C)[C@@H](O[C@@H]6OC[C@@H](O)[C@H](O)[C@@H]6O)CC[C@@]56C[C@@]46CC[C@]23C)O1`, the activation was 10.3% (inactive).
In the case of `CCCCCCCC/C=C/C(=O)O`, the activation is reported as -2.82% (inactive).
With `Cc1ncc(CO)c(C=O)c1O` the activation was -3.35% (inactive).
For `Oc1c(Cl)cc(Cl)c(Cl)c1Cc1c(O)c(Cl)cc(Cl)c1Cl`, the activation was 19.8% (inactive).
In the case of `COc1cc(OC)nc(O[C@H](C(=O)O)C(OC)(c2ccccc2)c2ccccc2)n1`, the activation is reported as -22% (inactive).
`O=C(O)Cc1ccc2c(c1)C(=O)c1ccccc1CO2` was tested, and the activation was 7.34% (inactive).
In the case of `CNC(=O)c1c(I)c(NC(C)=O)c(I)c(C(=O)O)c1I`, the activation is reported as -8.47% (inactive).
With `CN(C)CCC=C1c2ccccc2COc2ccc(CC(=O)O)cc21` the activation was 16.8% (inactive).
With `Nc1ccc(C(=O)O)cc1` the activation was -29.9% (inactive).
With `COC(=O)C=CC(=O)OC` the activation was -16.5% (inactive).
With `CCn1c(-c2nc3cc(C(=O)N4CCC[C@@H](N)C4)cc(OC)c3n2C)cc2ccccc21` the activation was -14.5% (inactive).
With `CN1C(C)(C)CCCC1(C)C` the activation was 0% (inactive).
For `O=C1NC(c2ccccc2)(c2ccccc2)C(=O)N1COP(=O)(O)O`, the activation was -11.9% (inactive).
For `CC(=O)O[C@]1(C(C)=O)CC[C@H]2[C@@H]3C=C(Cl)C4=CC(=O)CC[C@]4(C)[C@H]3CC[C@@]21C`, the activation was -6.69% (inactive).
